Reference: PubChem BioAssay AID1159580 (chemical genetic matrix, 2015)
“And” between values parts separate entries of the source, which are not always exact repeats. Equal entries are not always repeated. Screen size: about 5,500 compounds; about 2,000 (36%) were called active. Inconclusive results (about 18%) are left out. Rule as the data show it: active = normalized growth mostly below about 0.91 (no sharp cut-off); inconclusive = no clear call, values can overlap the other calls; inactive = mostly above about 0.92. This is one part of the list.

Experiment: chemical genetic growth profiling, strain panel (AID 1159580);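 also: tested at 20 µM; growth read once vehicle control cultures reached saturation at 30 °C; 1 = growth at the plate median or of vehicle wells; lower values mean less growth of the strain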
Conditions: S. cerevisiae deletion strains, growth OD

Measured: normalized growth

CC(=O)Oc1cccc2c1C(=O)c1c(OC(C)=O)cc(C(=O)O)cc1C2=O
active: locus YAL026C, strain drs2, active compounds read low 0.896 | locus YBL061C, strain skt5, active compounds read low 0.915 | locus YBR231C, strain swc5, active compounds read low 0.874 | locus YCL029C, strain bik1, active compounds read low 0.585 | locus YCL061C, strain MRC1, active compounds read low 0.896 | locus YDL192W, strain arf1, active compounds read low 0.175 | locus YDR069C, strain doa4, active compounds read low 0.865 | locus YDR101C, strain arx1, active compounds read low 0.438 | locus YDR297W, strain sur2, active compounds read low 0.913 | locus YDR318W, strain mcm21, active compounds read low 0.32 | locus YDR388W, active compounds read low 0.171 | locus YDR502C, strain sam2, active compounds read low 0.341 | locus YER015W, strain faa2, active compounds read low 0.92 | locus YER110C, active compounds read low 0.643 | locus YER155C, strain BEM2 (second series), active compounds read low 0.858 | locus YGL086W, strain mad1, active compounds read low 0.337 | locus YGL167C, strain pmr1, active compounds read low 0.906 | locus YGL240W, strain doc1, active compounds read low 0.832 | locus YGR135W, strain pre9, active compounds read low 0.3 | locus YGR252W, strain gcn5, active compounds read low 0.33 | locus YHR079C, strain IRE1 (second series), active compounds read low 0.481 | locus YHR094C, strain hxt1, active compounds read low 0.476 | locus YHR200W, strain rpn10, active compounds read low 0.354 | locus YIR030C, strain dcg1, active compounds read low 0.456 | locus YJL092W, strain hpr5, active compounds read low 0.916 | locus YJL095W, strain BCK1 (second series), active compounds read low 0.909 | locus YJL164C, strain tpk1, active compounds read low 0.875 | locus YJL166W, strain qcr8, active compounds read low 0.871 | locus YJL168C, strain set2, active compounds read low 0.545
inactive: locus YAL013W, strain DEP1, active compounds read low 1 | locus YAL021C, strain ccr4, active compounds read low 0.969 | locus YAL030W, strain snc1, active compounds read low 0.93 | locus YBR009C, strain hhf1, active compounds read low 0.919 | locus YBR021W, strain FUR4, active compounds read low 0.994 | locus YBR023C, strain chs3, active compounds read low 0.918 | locus YBR171W, strain sec66, active compounds read low 0.957 | locus YBR229C, strain ROT2, active compounds read low 1.01 | locus YBR279W, strain paf1, active compounds read low 0.972 | locus YCL011C, strain gbp2, active compounds read low 0.923 | locus YCL016C, strain dcc1, active compounds read low 0.946 | locus YCL069W, strain vba3, active compounds read low 0.951 | locus YCR088W, strain abp1, active compounds read low 0.929 | locus YDL005C, strain med2, active compounds read low 0.943 | locus YDL035C, strain GPR1, active compounds read low 1.01 | locus YDL040C, strain nat1, active compounds read low 0.961 | locus YDL074C, strain BRE1, active compounds read low 1.03 | locus YDL101C, strain DUN1, active compounds read low 1.01 | locus YDL134C, strain PPH21, active compounds read low 1.02 | locus YDL185W, strain tfp1, active compounds read low 0.993 | locus YDR001C, strain nth1, active compounds read low 0.93 | locus YDR137W, strain rgp1, active compounds read low 0.97 | locus YDR150W, strain NUM1, active compounds read low 1 | locus YDR159W, strain sac3, active compounds read low 0.9 | locus YDR162C, strain NBP2, active compounds read low 0.99 | locus YDR195W, strain ref2 0.991 | locus YDR334W, strain swr1, active compounds read low 0.957 | locus YDR335W, strain msn5, active compounds read low 0.949 | locus YDR392W, strain spt3, active compounds read low 0.84 | locus YEL003W, strain gim4, active compounds read low 0.954 | locus YEL037C, strain rad23, active compounds read low 0.962 | locus YEL061C, strain CIN8 (second series), active compounds read low 0.932 | locus YEL061C, strain CIN8, active compounds read low 0.992 | locus YER016W, strain bim1, active compounds read low 0.945 | locus YER111C, strain swi4, active compounds read low 0.963 | locus YER155C, strain BEM2, active compounds read low 1.01 | locus YER167W, strain BCK2, active compounds read low 1 | locus YFR010W, strain ubp6, active compounds read low 0.943 | locus YGL078C, strain dbp3, active compounds read low 1 | locus YGL173C, strain kem1, active compounds read low 0.929 | locus YGL227W, strain vid30, active compounds read low 0.962 | locus YGL248W, strain PDE1, active compounds read low 1.01 | locus YGL253W, strain hxk2, active compounds read low 0.932 | locus YGR078C, strain PAC10, active compounds read low 1 | locus YGR229C, strain SMI1, active compounds read low 1.02 | locus YHR013C, strain ard1, active compounds read low 0.991 | locus YHR027C, strain rpn1, active compounds read low 0.942 | locus YHR030C, strain SLT2, active compounds read low 0.999 and 0.943 | locus YHR079C, strain IRE1, active compounds read low 0.964 | locus YHR129C, strain ARP1, active compounds read low 1.01 | locus YHR142W, strain chs7, active compounds read low 0.939 | locus YIL066C, strain RNR3, active compounds read low 1.02 | locus YIL073C, strain SPO22, active compounds read low 0.995 | locus YIL125W, strain kgd1, active compounds read low 1 | locus YJL095W, strain BCK1, active compounds read low 0.994 and 0.953 | locus YJL115W, strain asf1, active compounds read low 0.939 | locus YJL129C, strain trk1, active compounds read low 1 | locus YJL134W, strain LCB3, active compounds read low 1.01 | locus YJL154C, strain vps35, active compounds read low 0.953 | locus YJL187C, strain SWE1 (second series), active compounds read low 1.01 | locus YJL187C, strain SWE1, active compounds read low 0.931 | locus YJR043C, strain POL32, active compounds read low 0.998 | locus YJR066W, strain TOR1, active compounds read low 0.902
